Several values for one entry are separate records, joined by “and”; a condition that tells them apart may be missing. Equal entries are not always repeated. In all, about 5,500 compounds went through this assay and about 2,000 (36%) were called active. Inconclusive results (about 18%) are left out. No stated cut-off is given here; in the data, active means normalized growth mostly below about 0.91 (no sharp cut-off); inconclusive means no clear call, values can overlap the other calls; inactive means mostly above about 0.92. The list shows a part of the results.
Experiment: chemical genetic growth profiling, strain panel (AID 1159580);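 further: tested at 20 µM; growth read once vehicle control cultures reached saturation at 30 °C; 1 = growth at the plate median or of vehicle wells; lower values mean less growth of the strain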
Details: S. cerevisiae deletion strains, growth OD

Measured: normalized growth

CC(=O)/C=C\[C@@H]1[C@@]2(C)CCCC(C)(C)C2CC[C@@]1(C)O (some centres not stated)
inactive: locus YAL013W, strain DEP1, hits give low values 0.964 | locus YAL021C, strain ccr4, hits give low values 0.989 | locus YAL026C, strain drs2, hits give low values 0.971 | locus YAL030W, strain snc1, hits give low values 0.974 | locus YBL061C, strain skt5, hits give low values 0.983 | locus YBR009C, strain hhf1, hits give low values 0.971 | locus YBR021W, strain FUR4, hits give low values 0.99 | locus YBR023C, strain chs3, hits give low values 0.977 | locus YBR171W, strain sec66, hits give low values 0.96 | locus YBR229C, strain ROT2, hits give low values 0.946 | locus YBR231C, strain swc5, hits give low values 0.988 | locus YBR279W, strain paf1, hits give low values 0.966 | locus YCL011C, strain gbp2, hits give low values 0.966 | locus YCL016C, strain dcc1, hits give low values 0.988 | locus YCL029C, strain bik1, hits give low values 0.985 | locus YCL061C, strain MRC1, hits give low values 0.988 | locus YCL069W, strain vba3, hits give low values 0.949 | locus YCR088W, strain abp1, hits give low values 0.986 | locus YDL005C, strain med2, hits give low values 0.971 | locus YDL035C, strain GPR1, hits give low values 0.963 | locus YDL040C, strain nat1, hits give low values 0.983 | locus YDL074C, strain BRE1, hits give low values 0.901 | locus YDL101C, strain DUN1, hits give low values 0.952 | locus YDL134C, strain PPH21, hits give low values 0.964 | locus YDL185W, strain tfp1, hits give low values 0.966 | locus YDL192W, strain arf1, hits give low values 0.98 | locus YDR001C, strain nth1, hits give low values 0.967 | locus YDR069C, strain doa4, hits give low values 0.973 | locus YDR101C, strain arx1, hits give low values 0.995 | locus YDR137W, strain rgp1, hits give low values 0.902 | locus YDR150W, strain NUM1, hits give low values 0.967 | locus YDR159W, strain sac3, hits give low values 0.922 | locus YDR162C, strain NBP2, hits give low values 0.843 | locus YDR195W, strain ref2 0.955 | locus YDR297W, strain sur2, hits give low values 0.982 | locus YDR318W, strain mcm21, hits give low values 1 | locus YDR334W, strain swr1, hits give low values 0.946 | locus YDR335W, strain msn5, hits give low values 0.981 | locus YDR388W, hits give low values 0.987 | locus YDR392W, strain spt3, hits give low values 0.842 | locus YDR502C, strain sam2, hits give low values 0.951 | locus YEL003W, strain gim4, hits give low values 0.976 | locus YEL037C, strain rad23, hits give low values 0.969 | locus YEL061C, strain CIN8 (second series), hits give low values 0.961 | locus YEL061C, strain CIN8, hits give low values 0.968 | locus YER015W, strain faa2, hits give low values 0.966 | locus YER016W, strain bim1, hits give low values 0.982 | locus YER110C, hits give low values 0.985 | locus YER111C, strain swi4, hits give low values 0.978 | locus YER155C, strain BEM2 (second series), hits give low values 0.982 | locus YER155C, strain BEM2, hits give low values 0.972 | locus YER167W, strain BCK2, hits give low values 0.989 | locus YFR010W, strain ubp6, hits give low values 0.967 | locus YGL078C, strain dbp3, hits give low values 0.968 | locus YGL086W, strain mad1, hits give low values 0.996 | locus YGL167C, strain pmr1, hits give low values 0.971 | locus YGL173C, strain kem1, hits give low values 0.975 | locus YGL227W, strain vid30, hits give low values 0.982 | locus YGL240W, strain doc1, hits give low values 0.976 | locus YGL248W, strain PDE1, hits give low values 0.969 | locus YGL253W, strain hxk2, hits give low values 0.975 | locus YGR078C, strain PAC10, hits give low values 0.963 | locus YGR135W, strain pre9, hits give low values 0.922 | locus YGR229C, strain SMI1, hits give low values 0.933 | locus YGR252W, strain gcn5, hits give low values 1.05 | locus YHR013C, strain ard1, hits give low values 0.964 | locus YHR027C, strain rpn1, hits give low values 0.967 | locus YHR030C, strain SLT2, hits give low values 0.993 and 0.958 | locus YHR079C, strain IRE1 (second series), hits give low values 0.987 | locus YHR079C, strain IRE1, hits give low values 0.989 | locus YHR094C, strain hxt1, hits give low values 0.99 | locus YHR129C, strain ARP1, hits give low values 0.975 | locus YHR142W, strain chs7, hits give low values 0.979 | locus YHR200W, strain rpn10, hits give low values 0.988 | locus YIL066C, strain RNR3, hits give low values 0.953 | locus YIL073C, strain SPO22, hits give low values 1.02 | locus YIL125W, strain kgd1, hits give low values 0.991 | locus YIR030C, strain dcg1, hits give low values 0.978 | locus YJL092W, strain hpr5, hits give low values 0.98 | locus YJL095W, strain BCK1 (second series), hits give low values 0.963 | locus YJL095W, strain BCK1, hits give low values 0.916 and 0.981 | locus YJL115W, strain asf1, hits give low values 0.96 | locus YJL129C, strain trk1, hits give low values 0.957 | locus YJL134W, strain LCB3, hits give low values 0.969 | locus YJL154C, strain vps35, hits give low values 0.973 | locus YJL164C, strain tpk1, hits give low values 0.997 | locus YJL166W, strain qcr8, hits give low values 0.982 | locus YJL168C, strain set2, hits give low values 0.976 | locus YJL187C, strain SWE1 (second series), hits give low values 0.945 | locus YJL187C, strain SWE1, hits give low values 0.969 | locus YJR043C, strain POL32, hits give low values 1.03 | locus YJR066W, strain TOR1, hits give low values 0.951

Reference: PubChem BioAssay AID1159580 (chemical genetic matrix, 2015)
